High-throughput results from PubChem.
This is a sample that favours compounds with a hit; in the whole collection about 4.6% have one here.
D1 antagonist: Antagonist of Human D 1 Dopamine Receptor: qHTS; D(1A) dopamine receptor (Homo sapiens), P21728; HEK293 TREx D1 cells, calcium flux, dopamine EC80; hits give low values; activity change, negative = inhibition, % at 10 µM; hit rate 3.2% among 360,000; AID 504652, 2011; in the data active = activity change below about -30%; note: % is set by controls: 0 for no effect and ±100 for the full control effect
Target sequence (P21728 whole entry, looked up): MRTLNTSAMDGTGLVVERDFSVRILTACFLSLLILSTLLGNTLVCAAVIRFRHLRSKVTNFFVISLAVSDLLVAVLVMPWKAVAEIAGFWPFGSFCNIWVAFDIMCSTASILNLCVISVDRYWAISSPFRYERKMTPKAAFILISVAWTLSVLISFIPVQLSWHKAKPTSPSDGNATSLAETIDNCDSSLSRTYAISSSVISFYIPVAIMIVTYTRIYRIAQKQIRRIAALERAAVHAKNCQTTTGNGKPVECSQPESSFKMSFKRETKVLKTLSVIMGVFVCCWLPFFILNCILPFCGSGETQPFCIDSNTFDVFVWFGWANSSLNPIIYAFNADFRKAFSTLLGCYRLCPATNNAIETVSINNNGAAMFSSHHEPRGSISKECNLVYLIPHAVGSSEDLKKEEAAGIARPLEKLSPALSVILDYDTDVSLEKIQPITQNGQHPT
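Using tetracycline-induced force-coupled D1 Hek293 cells and a calcium dye, signals were followed for 180 s after compound, then for 180 s after EC80 dopamine, to detect inhibitors.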
D1 agonist: Allosteric Agonists of the Human D1 Dopamine Receptor: qHTS | D(1A) dopamine receptor (Homo sapiens), P21728 | HEK293 T-REx D1 cells, calcium flux, agonist mode | activation, % at 2 µM | hit rate 1% among 360,000 | AID 504660, 2011; note: 0% is about no effect
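Inducible HEK293 T-REx D1 cells, force-coupled to calcium signalling, were plated at 4000 cells/well with tetracycline and held overnight at 30 C. After no-wash calcium dye loading, compound-evoked calcium rise over 180 s flagged agonists.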
D1 PAM: Potentiators of Human D1 Dopamine Receptor: qHTS | D(1A) dopamine receptor (Homo sapiens), P21728 | hit rate 0.036% among 360,000 | HEK293 TREx D1 cells, calcium flux, dopamine EC20 potentiation | potentiation, % at 10 µM; in the data active = potentiation above about 30%; note: 0% is about no effect
TRHR PAM: qHTS for Small Molecule Agonists and Allosteric Enhancers of Human TRH Receptor: Primary Screen for Enhancers | Thyrotropin-releasing hormone receptor (Homo sapiens), P34981 | TRHR cells, fluo-8 calcium fluorescence, EC20 TRH enhancement | enhancement, % at 2 µM | hit rate 0.66% among 360,000 | AID 493056, 2011; in the data active = enhancement above about 30%; note: 0% is about no effect
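Enhancer read-out: after compound pinning and an initial kinetic agonist-mode read, an EC20 of TRH (10 nM final) was injected and fluo-8 calcium signal (Ex 480/Em 530) followed at 1 s/cycle for 100 cycles in TRHR-expressing cells.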
TRHR agonist: qHTS for Small Molecule Agonists and Allosteric Enhancers of Human TRH Receptor: Primary Screen for Agonists; TRHR cells, calcium flux fluo-8, FDSS agonist mode; AID 493084, 2011; hit rate 0.18% among 360,000; activation, % at 2 µM; Thyrotropin-releasing hormone receptor (Homo sapiens), P34981; note: 0% is about no effect
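TRHR-expressing cells loaded with fluo-8 calcium dye; 23 nL library compound pin-transferred, kinetic FDSS fluorescence (Ex 480/Em 530) recorded about 180 s for agonist-induced calcium release, before a 10 nM TRH EC20 addition for potentiator mode.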
Starred values were filed as active, the others as inactive; . = no result given; ! = not confirmed by another sample. Cut-off read from the data, not from the text of the source, unless noted: active = activation above about 30%; inactive = the rest.

SMILES	D1 antagonist	D1 agonist	D1 PAM	TRHR PAM	TRHR agonist
O=C(NCCCN1CCCC1=O)c1cccc(NS(=O)(=O)c2ccc(Br)cc2)c1	-3.1	1.3	2.4	33.4*	0.1
COCCNC(=O)Cn1cc(S(=O)(=O)Cc2ccccc2Cl)c2ccccc21	3.0	2.0	-1.8	-2.3	-0.7
CCOc1nc(NCCC2=CCCCC2)nc(N2CCOCC2)n1	9.4	0.5	-3.2	14.1	-0.1
COc1ccc(C)cc1NC(=O)C(NS(=O)(=O)c1cccs1)c1ccccc1 (stereo not given)	-35.5*	-1.9	-1.5	-2.1	-1.6
O=C(Cn1nc(C(F)(F)F)c2c1CCCC2)Nc1cccc(Cl)c1	-14.0	14.0	-5.5	2.2	1.1
COc1ccccc1NC(=O)COC(=O)Cc1c[nH]c2ccccc12	9.6	2.9	-2.6	-0.8	-2.0
COc1ccc(Br)cc1CN1CCN(Cc2c[nH]c3ccccc23)CC1	-14.5	37.8*	-17.5	0.8	3.5
NC(=O)COC(=O)c1cccc(S(=O)(=O)N2CCN(c3ccccc3)CC2)c1	-13.3	6.1	-0.8	1.6	0.4
CCC(=O)N1CCc2cc(S(=O)(=O)CCC(=O)N3CCN(c4cc(C)ccc4C)CC3)ccc21	0.8	0.5	0.8	4.6	-1.3
Cc1ccc(S(=O)(=O)N2CCC(C(=O)NCc3ccccc3CN3CCCC3)CC2)cc1C	-35.3*	7.5	-13.3	0.9	0.3
Cc1ccccc1NC(=O)Cn1c(=O)n(Cc2ccc3c(c2)OCO3)c(=O)c2oc3ccccc3c21	3.5	0.0	-3.4	9.2	0.3
COc1ccc(-c2ccc(=O)n(CC(=O)Nc3ccc(OC)c(OC)c3)n2)cc1	-40.2*	4.6	-1.4	-0.8	0.0
COC(=O)/C=C(\C)N=Nc1c(O)[nH]c2ccccc12	26.0	143.6*	-4.0	-6.0	8.2
Cn1c(N)c(C(=O)COC(=O)CCC2CCCC2)c(=O)n(C)c1=O	-3.1	13.3	-0.1	5.7	-0.2
CCC(C(=O)OCC(=O)N1CCN(S(=O)(=O)c2ccc(C)cc2C)CC1)c1ccccc1 (stereo not given)	-2.7	48.9*	.	-4.8	0.7
CCOc1ccccc1NC(=O)Cn1c(=O)oc2cc(S(=O)(=O)NCc3ccccc3)ccc21	-39.1*	2.1	-3.2	-4.9	-0.5
CN(c1ccccc1)S(=O)(=O)c1cccc(C(=O)NCCCN2CCCC2=O)c1	-14.8	2.0	-2.0	1.7	0.3
CC(=O)c1ccc(NC(=O)C2CCN(c3nnc(C)c4c(C)n(-c5ccccc5)nc34)CC2)cc1	1.2	3.2	-1.9	-6.5	-0.5
CCN(CC)CCNC(=O)c1ccc(NC(=O)c2ccc(Cl)c(S(=O)(=O)N3CCCCCC3)c2)cc1	-46.8*	3.1	-17.1	-3.6	1.0
CCOC(=O)C1CCCN(C(=O)c2ccc3c(c2)N(Cc2ccccc2)C(=O)c2ccccc2S3(=O)=O)C1 (stereo not given)	-3.1	6.3	-4.0	-3.5	0.0
O=C(COC(=O)Cc1c[nH]c2ccccc12)Nc1ccccc1	-34.4*	5.1	-6.3	3.9	0.3
CSc1ncccc1C(=O)OCC(=O)c1cc(C)n(CC2CCCO2)c1C (stereo not given)	-33.7*	4.5	-10.4	-5.5	0.0
CCN(CC)S(=O)(=O)c1cccc(NC(=O)c2ccc(SC)cc2OC)c1	-0.3	29.2	-8.7	-3.2	0.8
C=CCOc1ccc(CN(C)C(=O)CNC(=O)c2ccc(-c3ccccc3)cc2)cc1	-25.8	34.5*	-5.6	6.3	0.1
CCN(c1ccccc1)c1nnc(NC(=O)Nc2ccc(Br)c(C)c2)s1	-1.6	2.2	-3.3	-5.9	0.4
SMILES	D1 antagonist	D1 agonist	D1 PAM	TRHR PAM	TRHR agonist
N#CC1=C(N)C(C#N)(C#N)C(c2cccnc2)C2CCCC=C12 (stereo not given)	-30.5*	4.3	-2.8	0.2	1.8
Cn1cccc1/C=C1\CC(C(C)(C)C)C/C(=C\c2cccn2C)C1=O (stereo not given)	-7.7	122.8*	2.2	8.6	-2.8
NC(=O)c1cc2cc(Cl)ccc2oc1=Nc1cccc(C(F)(F)F)c1	-32.7*	-3.6	-4.4	-3.6	0.3
Clc1ccc2c(N3CCOCC3)ccnc2c1	-3.1	2.9	-2.2	-1.1	0.5
CCCS(=O)(=O)N1CC(=O)N(c2ccc(C)cc2)C(C)(C(=O)NC2CCCCCC2)C1 (stereo not given)	-0.9	-2.1	-0.1	1.7	-1.0
Cc1cc2c(s1)c1cnn(Cc3c(F)ccc(C)c3F)c(=O)c1n2C	-24.1	-0.4	11.5	4.3	-0.2
N/C(=N\N=C\c1ccc([N+](=O)[O-])cc1)c1nonc1N	-43.0*	2.7	-20.1	-2.3	0.0
CN(Cc1ccc(F)cc1)S(=O)(=O)c1nnc(NC(=O)c2ccccc2Br)s1	-44.9*!	10.8	-7.5	-1.1	-0.2
COc1cc(CNCCNC(=O)c2nonc2N)ccc1OCc1ccc(Cl)cc1	-21.7	69.1*	-4.3	1.8	1.6
Nc1nc(Nc2ccccc2F)sc1C(=O)c1ccccc1	7.4	34.5*	6.1	21.6	-2.8
Cc1ccccc1NC(=O)CSc1nc2ccc(NC(=O)CCc3ccccc3)cc2s1	-12.4	3.7	1.0	2.8	1.3
COc1ccc(N=C2NC(=O)C(CC(=O)NCCc3ccc(OC)c(OC)c3)S2)cc1 (stereo not given)	-38.1*	3.6	-0.2	2.4	0.0
Cc1ccc(S(=O)(=O)Nc2ccc3c(c2)OCCO3)cc1	-20.7	8.2	3.3	0.5	0.0
O=c1c(-c2ccc(Cl)cc2)c(C(F)(F)F)oc2c(CN3CCCCC3)c(O)ccc12	5.6	-0.6	-1.8	18.3	-0.9
CC(C)CNS(=O)(=O)c1ccc(OCC(=O)NCC2CCCO2)c(Cl)c1 (stereo not given)	-35.7*	1.6	-2.2	-0.9	-0.2
O=C(CN1CCN(C2CCCCC2)CC1)c1c[nH]c2ccccc12	-10.6	6.8	-0.9	1.8	0.9
